Values without a mark were called inactive. How the calls were made is not given here.
target: L-lactate dehydrogenase (Plasmodium falciparum (isolate CDC / Honduras)) (UniProt Q27743); assay: PfLDH activity inhibition – cell lysate, 3D7 strain, counter-screen for P. falciparum growth inhibition project (AID 2304);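 further: 0% = vehicle and 100% = reference inhibitor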; details: P. falciparum 3D7 crude extract, LDH APAD/NBT absorbance; at 2 µM; active compounds read high
Sequence (Q27743 whole entry, looked up): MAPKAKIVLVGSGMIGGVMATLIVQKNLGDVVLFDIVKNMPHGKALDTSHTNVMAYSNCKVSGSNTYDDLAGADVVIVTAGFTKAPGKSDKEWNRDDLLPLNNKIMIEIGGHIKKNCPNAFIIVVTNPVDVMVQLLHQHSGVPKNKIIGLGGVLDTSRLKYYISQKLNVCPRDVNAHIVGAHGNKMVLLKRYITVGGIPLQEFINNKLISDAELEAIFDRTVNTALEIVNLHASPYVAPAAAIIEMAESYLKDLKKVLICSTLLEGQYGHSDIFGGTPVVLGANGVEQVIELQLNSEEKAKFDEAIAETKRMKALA

Question: How did the inhibition turn out when `O=C(Nc1ccc(-c2nc3ccccc3[nH]2)cc1)c1ccc(S(=O)(=O)N2CCc3ccccc32)cc1` was run?
Answer: 3%

Question: For `CCCCNCc1ccc(-c2nc(CN(Cc3ccc(Cl)c(Cl)c3)S(=O)(=O)c3ccc(NC(C)=O)cc3)cs2)cc1`, which inhibition is on record?
Answer: 5%

Question: How did the inhibition turn out when `CCCCCCCN1CC[C@@H](CCCc2ccnc3ccc(OCC4CCCNC4)cc23)[C@@H](CC)C1` (stereo partly specified) was run?
Answer: -1%

Question: Which inhibition does the source give for `COc1ccc(NC(=O)NC2CCN(c3ccnc4cc(Cl)ccc34)C2)cc1` (stereo unspecified) here?
Answer: -2%

Question: How did the inhibition turn out when `CCOc1ccc2c(NN=Cc3cc(OC)c(OC)cc3OC)cc(C)nc2c1` was run?
Answer: 4%

Question: For `CCc1cc(NC2CCN(C)CC2)nc(Nc2ccc(C)cc2)n1`, which inhibition is on record?
Answer: -7%

Question: How did the inhibition turn out when `O=C(CCC1CCCC1)N(Cc1ccc(-c2ccc(CNCCc3ccccc3)cc2)cc1)C1CCCNC1` (stereo unspecified) was run?
Answer: -2%

Question: With `Cc1cc(C(=O)Nc2ccc3c(c2)CCN3C2CCN(Cc3cc(F)cc(F)c3F)C2)no1` (stereo unspecified) as the compound, how does the inhibition read?
Answer: 0%

Question: How did the inhibition turn out when `CC(C)C(C(=O)Nc1ccc(S(=O)(=O)N(C)C)cc1)c1ccc(Cl)cc1` (stereo unspecified) was run?
Answer: -2%

Question: How did the inhibition turn out when `CCCC1N=C(N)N=C(N)N1c1ccc(OC)cc1` (stereo unspecified) was run?
Answer: -3%

Question: Which inhibition does the source give for `CSc1cccc(NC(=O)c2cc3ccccc3oc2=O)c1` here?
Answer: 4%

Question: `CCc1c[nH]c2c(N3CCCCS3(=O)=O)cc(C(=O)N[C@@H](Cc3ccccc3)[C@H](O)CNCc3cccc(OC)c3)cc12` was tested. Which inhibition did it give?
Answer: -3%

Question: With `CCn1c(-c2nonc2N)nc2c(C#CC(C)(C)O)ncc(OCCNCCc3ccc(OC)cc3)c21` as the compound, how does the inhibition read?
Answer: -7%

Question: `O=C(CCc1nc2c(cnn2-c2ccccc2)c(=O)[nH]1)NC1CCSc2ccccc21` (stereo unspecified) was tested. Which inhibition did it give?
Answer: -2%

Question: Which inhibition does the source give for `CCOC(=O)c1ccc(NC(=O)N(Cc2ccc(-c3cccc(CN4CCNCC4)c3)cc2)C2CCN(Cc3ccccc3)CC2)cc1` here?
Answer: 4%

Question: `COc1ccc(O)c(C(=O)c2cc(C(=O)NCCc3ccccc3)c(=O)n(CCc3ccccc3)c2)c1` was tested. Which inhibition did it give?
Answer: -2%

Question: `Cc1nn(CC(O)Cn2c3ccc(Br)cc3c3cc(Br)ccc32)c(C)c1Br` (stereo unspecified) was tested. Which inhibition did it give?
Answer: 1%

Question: How did the inhibition turn out when `NC1CCN(c2nc(NCCCc3ccc(O)cc3)nc(NCc3cccc4ccccc34)n2)CC1` was run?
Answer: 6%

Question: Which inhibition does the source give for `Cn1nccc1C(=O)NCCNCc1cccc(-c2ccc(-c3nc4ccccc4[nH]3)s2)c1` here?
Answer: -4%

Question: For `O=C(NC(Cc1ccccc1)C(=O)O)c1cc(=O)c2ccccc2o1` (stereo unspecified), which inhibition is on record?
Answer: -6%

Question: With `COc1cc(NC(=O)N2CCOC(CCN3CCC(c4ccccc4)CC3)(c3ccc(Cl)c(Cl)c3)C2)cc(OC)c1` (stereo unspecified) as the compound, how does the inhibition read?
Answer: 0%

Question: With `CN(C)CCOc1ccc2c(c1)CN(C)CC2c1ccccc1` (stereo unspecified) as the compound, how does the inhibition read?
Answer: -2%

Question: For `CC(Cl)=CCc1c(C)[nH]c2c(ccc3ccccc32)c1=O`, which inhibition is on record?
Answer: 8%

Question: Which inhibition does the source give for `COc1ccc2ncc(F)c(CCN3CC[C@@H](CNCc4nc5c(cc4C)SCC(=O)N5)C3)c2n1` here?
Answer: 1%

Question: With `CC1(C)[C@H]2CC[C@@H](CNc3nc(NCC(=O)Nc4ccc5ccccc5c4)nc(N4CCC(N5CCCC5)CC4)n3)[C@@H]1C2` as the compound, how does the inhibition read?
Answer: -5%

Question: How did the inhibition turn out when `CCNc1cc(C(=O)N[C@@H](Cc2cccc(F)c2)[C@H](O)CNC(C)CCCC(C)C)cc(N2CCCCS2(=O)=O)c1` (stereo partly specified) was run?
Answer: -4%

Question: `C[C@@H]1CN(C(c2cccc(O)c2)c2cccc(C(=O)N(C)c3cccc(F)c3)c2)[C@@H](C)CN1C(c1cccc(O)c1)c1cccc(C(=O)N(C)c2cccc(F)c2)c1` (stereo partly specified) was tested. Which inhibition did it give?
Answer: 0%

Question: Which inhibition does the source give for `O=C(NCCCCCN1CCC(c2c[nH]c3ccccc23)C1)Nc1ccc(Cl)c(Cl)c1` (stereo unspecified) here?
Answer: 1%

Question: Which inhibition does the source give for `CC(Cc1ccc(OCCN2CCN(c3ccc(Cl)cc3)CC2)cc1)NCC(O)c1cccc(C(F)(F)F)c1` (stereo unspecified) here?
Answer: 1%

Question: With `COc1ccc2c(c1)ncn2-c1cc(OCc2ccncc2Br)c(C(N)=O)s1` as the compound, how does the inhibition read?
Answer: -2%

Question: Which inhibition does the source give for `CC(C)N1CCN(CCCCNc2c3ccccc3nc3ccccc23)CC1` here?
Answer: -6%

Question: Which inhibition does the source give for `N#Cc1ccc2c(c1)CCN(CCC1CCC(NC(=O)c3cc4ccc(Br)cc4[nH]3)CC1)C2` (stereo unspecified) here?
Answer: -13%

Question: `COc1ccccc1CNc1nc(Nc2ccccc2C)nc2ccccc12` was tested. Which inhibition did it give?
Answer: -1%

Question: How did the inhibition turn out when `CNC(=O)NC1CCN(Cc2c(-c3cccs3)nc3ccccc3c2C(=O)N[C@@H](C)C2CCCCC2)CC1` was run?
Answer: 1%

Question: Which inhibition does the source give for `N#Cc1cccc(NC(=O)Nc2ccc(-c3csc(-c4nc5ccccc5[nH]4)c3)cc2)c1` here?
Answer: -3%

Question: `COc1ccc2nccc(N3CCC(NCCNCc4ccc5c(n4)NC(=O)CO5)C3)c2n1` (stereo unspecified) was tested. Which inhibition did it give?
Answer: 3%

From PubChem BioAssay
